# Results published in the supplement of paper PMC6555819.
# Tests used:
# Assay in all cases: PBM binding z-score (relative to random genomic background probes); higher = stronger binding; sequences stand for … in GC…GCGATTGACAGCGTAGAATGAAGG
# [1] = test system: FXR:RXRa (NR concentration 270 nM, RXRa partner concentration 90 nM)
# Method in brief: (§1)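 Custom Agilent 4×180K protein-binding microarrays carried double-stranded probes, each with a 34-nt variable region. These regions held direct-repeat seeds, single-nucleotide variants, half-site ablations and random human genomic background sequences. Ligand-free nuclear receptor dimers were incubated on the arrays for 1 h, antibodies against each partner (one per run) detected binding, and scanned fluorescence was regression-normalized. Binding z-scores take the random background probes as reference.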
# [2] = test system: LXRa:RXRa (NR concentration 270 nM, RXRa partner concentration 90 nM)
# Method in brief: as §1
# [3] = test system: LXRa homodimer (NR concentration 270 nM)
# Method in brief: as §1
# [4] = test system: LXRb:RXRa (NR concentration 270 nM, RXRa partner concentration 90 nM)
# Method in brief: as §1
# [5] = test system: LXRb homodimer (NR concentration 270 nM)
# Method in brief: as §1
# [6] = test system: PPARa:RXRa (NR concentration 270 nM, RXRa partner concentration 90 nM)
# Method in brief: as §1
# [7] = test system: PPARg:RXRa (NR concentration 180 nM, RXRa partner concentration 90 nM)
# Method in brief: as §1
# [8] = test system: PPARg:RXRa 270nM:90nM, anti-RXR (NR concentration 270 nM, RXRa partner concentration 90 nM)
# Method in brief: as §1
# [9] = test system: PPARg:RXRa 30nM:10nM, anti-RXR (NR concentration 30 nM, RXRa partner concentration 10 nM)
# Method in brief: as §1
# [10] = test system: PPARg:RXRa 90nM:30nM, anti-RXR (NR concentration 90 nM, RXRa partner concentration 30 nM)
# Method in brief: as §1
# [11] = test system: PPARg:RXRa DBDmut IVT, anti-RXR (DBD mutation: RXRa K156A/R161A, NR concentration 270 nM, RXRa partner concentration 90 nM)
# Method in brief: as §1
# [12] = test system: PPARg:RXRa IVT, anti-PPARg (NR concentration 270 nM, RXRa partner concentration 90 nM)
# Method in brief: as §1
# [13] = test system: PPARg DBDmut:RXRa IVT, anti-PPARg (DBD mutation: PPARg1 K132A/R137A, NR concentration 270 nM, RXRa partner concentration 90 nM)
# Method in brief: as §1
# [14] = test system: PPARg DBDmut IVT, anti-PPARg (DBD mutation: PPARg1 K132A/R137A, NR concentration 270 nM)
# Method in brief: as §1
# [15] = test system: PPARg homodimer (NR concentration 180 nM)
# Method in brief: as §1
# [16] = test system: PXR:RXRa (NR concentration 270 nM, RXRa partner concentration 90 nM)
# Method in brief: as §1
# [17] = test system: PXR homodimer (NR concentration 270 nM)
# Method in brief: as §1
# [18] = test system: RARa:RXR (NR concentration 270 nM, RXRa partner concentration 90 nM)
# Method in brief: as §1
# [19] = test system: RARa homodimer (NR concentration 270 nM)
# Method in brief: as §1
# [20] = test system: RARb:RXRa (NR concentration 270 nM, RXRa partner concentration 90 nM)
# Method in brief: as §1
Sequence,PBM binding z-score [1],PBM binding z-score [2],PBM binding z-score [3],PBM binding z-score [4],PBM binding z-score [5],PBM binding z-score [6],PBM binding z-score [7],PBM binding z-score [8],PBM binding z-score [9],PBM binding z-score [10],PBM binding z-score [11],PBM binding z-score [12],PBM binding z-score [13],PBM binding z-score [14],PBM binding z-score [15],PBM binding z-score [16],PBM binding z-score [17],PBM binding z-score [18],PBM binding z-score [19],PBM binding z-score [20]
CGTCCTAGGTCAATGCTAGGTCAGTGAAAGCATT,3.74,3.83,1.98,2.38,0.076,3.34,1.92,2.52,0.255,1.31,3.18,3.31,-0.391,-0.333,2.76,2.57,-0.195,4.13,-0.0967,4.06
ATCTCTGGGTAAGACTCAGTTCAGTGAAGAACGC,0.0881,0.209,0.369,0.319,0.684,0.1,0.0592,0.276,0.108,0.0741,1.16,1.22,0.795,0.645,0.772,1.16,1.54,0.0495,0.661,0.293
CCTATTAGTTGACCATAACGGCAACCGAAGCTCG,0.455,0.697,0.909,0.584,0.966,0.199,0.702,0.486,0.219,0.318,0.934,0.243,0.836,1.13,2.08,0.499,1.25,0.72,2.49,0.584
ATCTCTAGGTAACAAGCTCAGTGAAAGAGAGGAC,0.331,0.45,-0.0616,-0.105,0.556,0.394,0.682,0.77,0.327,0.644,2.93,2.48,0.643,1.26,0.56,-0.0529,0.34,0.0879,0.837,0.417
GATACAGGGTCAGCTAGAGTCCAGAGTATGGAAA,4.63,2.73,-0.197,2.46,-0.266,4.62,3.75,3.12,0.896,1.87,1.24,2.05,0.791,0.0344,1.83,4.14,-0.0221,4.01,0.0956,3.84
GCATATAGGTAATACAAGGTGACAGTCCGATTGT,0.924,1.5,0.00702,0.333,-0.21,1.16,1.5,1.19,0.699,0.902,4.45,3.54,1.4,0.834,0.847,0.242,0.189,1.36,0.735,0.42
TCTAGTAGGTTACCAATGGGGCATTCAGCTTTCT,0.412,1.74,-0.049,1.37,0.0938,2.14,2.38,2.93,3.2,2.81,5.22,5.27,0.435,0.135,0.405,0.365,-0.176,0.372,5.32e-05,1.26
CGAACTAGATCATTGACAGGACAGTGAATAGTAA,-0.0761,-0.268,0.18,-0.274,-0.0892,0.0131,0.572,-0.333,0.0975,0.113,1.8,0.856,0.569,0.266,0.538,0.285,-0.0589,0.3,0.92,0.0179
CTAGCAAGGTGAACAAGGTCGTTGATTACTATTC,1.2,1.17,-0.0996,1.45,-1.03,2.39,0.843,1.3,0.0127,0.796,2.52,2.56,0.0933,-0.41,0.474,2.46,1.4,1.95,-0.493,2.15
CCGACTGGGGCAAGGTTACCACAACGCACAGCCA,0.0767,0.351,-0.32,0.671,-1.11,1.98,2.91,3.54,1.2,2.55,3.33,3.56,0.0122,-0.719,-0.214,0.24,-0.209,0.76,0.366,1.61
TCATATAGGTAGTACAGGTGAAAGTCGGCATCTA,1.11,1.01,0.38,0.84,0.0864,1.2,0.65,2.23,3.57,3.13,2.26,1.52,1.27,1.09,1.08,0.715,0.204,1.16,1.16,0.562
CCTCGGAGGACAACAGGAGGTCAGAACTGCCAGA,0.84,1.86,1.93,1.49,-0.518,1.78,0.525,-0.182,-0.754,-0.55,0.236,0.269,-1.45,-1.02,1.52,1.92,0.393,2.08,0.134,2.68
ATCGAAAGGTCGACGAGCTGAGTATACACCGTTT,4.14,3.16,0.028,2.59,0.389,4.22,2.33,2.87,1.17,1.72,0.472,1.18,0.525,1.06,0.589,2.22,-0.245,2.78,0.204,3.72
TCATATAGGTAAAGGTGAAAGCCGAACGATATGA,0.132,1.05,-0.406,1.09,-0.488,3.13,3.82,4.43,4.34,4.51,3.94,4.09,1.05,1.68,1.25,0.502,-0.307,1.44,-0.251,1.83
CAAACTAGGTCAGGGTCAAAGTCGGTTTGTGCCA,5.97,4.32,1.32,4.16,0.645,6.05,9,7.43,5.39,7.73,8.32,8.36,4.34,3.17,4.2,4.81,1.33,5.35,1.42,4.47
TAGCCTAGGTCAAGGGCCAGTATACCACGCGAAC,4.16,3.02,0.0881,2.2,-0.716,3.87,4.52,4.61,1.8,3.59,1.71,3.19,-0.167,-0.743,1.63,1.28,-0.234,2.31,-0.242,3.96
AGTCAAAGTTCATCTAGATAACGTAAGATATGCT,7.05,5.89,5.02,4.13,1.82,5,6.44,6.12,3.12,5.43,0.216,2.84,1.25,1.73,2.62,5,4.36,3.39,1.59,4.9
CCTCCAAGGTCAATGCTAGGTCAGTGAAAGCATT,6.43,5.53,2.29,4.51,1.02,5.22,3.95,4.93,1.2,3.28,3.02,3.34,-0.0903,-0.621,4.19,4.52,1.09,5.43,1.36,5.22
TCTCTGAGGACACGAAAGGTCAGAGCTCGACATC,3.12,3.53,3.1,2.98,0.245,3.53,1.56,2.9,2.68,2.75,1.67,2.12,0.453,1.37,2.33,4.09,0.562,4.33,0.907,4.2
TATCCTAGGTCATTGGGCCAGTATAGTACGCATC,4.8,6.02,5.49,3.44,2.48,4.44,5.45,4.94,2.33,4.11,4.13,5.49,1.68,3.21,2.35,2.21,0.746,2.96,0.931,3.98
CCTACTGGGCCATTCAGAGGTCATAGATCATATG,2.57,4,5.67,3.75,0.161,3.83,2.65,3.2,1.2,2.48,4.09,4.44,0.601,-0.0592,2.01,4.2,1.2,4.42,0.421,2.97
AGAATGAGGTTATTAAGATCAGGTAATTGCGGTC,1.7,1.73,0.77,1.33,0.187,2.49,1.38,1.96,0.716,1.09,3.34,2.83,0.665,0.745,1.17,1.48,0.904,1.51,0.41,1.37
CGAACTAGGTCAAGGACAGTGTATCTCCGCACGC,3.62,2.36,0.431,1.57,-0.208,4.9,7.62,6.48,3.91,5.64,7.97,8.01,3.03,0.882,1.62,1.43,-0.0646,2.03,0.437,3.95
CGAACTAGGTCATTGACAGGACAGTCAATAGTAA,4.28,3.15,0.489,2.19,0.17,4.74,7.38,6.08,3.32,5.75,7.74,8.19,3.76,2.34,1.94,1.66,0.135,2.34,0.378,3.51
TCTGCTAGGTGAACGATGGTCAGCTAATCTGCTA,-0.414,-0.432,-0.946,-0.499,-1.35,0.449,0.238,0.769,1.17,0.916,3.12,2.97,-0.708,-0.769,-0.746,-0.428,-0.962,-0.153,-1.26,0.881
GGAACGAGGGCAAGTTTATAGCAGAGTTTGATGG,0.688,0.332,-0.039,0.229,-0.306,1.61,1.24,0.978,0.337,0.307,3.91,2.81,0.157,-0.37,0.767,1.13,1.44,0.25,-0.0736,2.6
ATATGTAGGTTAAGGGTTATTCAGGTTGGTTCGC,2.31,3.16,1.3,2.8,1.11,5.82,10.4,8.81,8.91,9.75,7.57,7.51,3.47,3.04,2.78,2.84,1.6,2.88,2.39,1.88
CCTAGCAGGCCAATCTGGGTCACACAAGGCTTGA,1.88,1.82,-0.247,1.21,-0.968,3.68,3.08,2.68,0.555,2.1,4.53,5.23,0.519,-0.276,0.856,1.56,-0.6,1.86,0.119,1.76
